# Laboratory results reported in PubChem BioAssay AID743373 (National Center for Advancing Translational Sciences (NCATS), 2014).
# Several values for one entry are separate records, joined by “and”; a condition that tells them apart may be missing. Identical values can stand only once. Records with an inconclusive call do not appear. Entries that show only a call come without a potency. Activity calls are given as the source filed them. Calls follow the shape of the dose curve; as a rule, active = well fitted inhibition curve with a large enough effect; inconclusive = small, poorly fitted or top-dose-only effect; inactive = flat fitted curve, though single readings scatter.
# Molecular target: Galactokinase (Homo sapiens) (UniProt P51570)
# Sequence (P51570 whole entry, looked up): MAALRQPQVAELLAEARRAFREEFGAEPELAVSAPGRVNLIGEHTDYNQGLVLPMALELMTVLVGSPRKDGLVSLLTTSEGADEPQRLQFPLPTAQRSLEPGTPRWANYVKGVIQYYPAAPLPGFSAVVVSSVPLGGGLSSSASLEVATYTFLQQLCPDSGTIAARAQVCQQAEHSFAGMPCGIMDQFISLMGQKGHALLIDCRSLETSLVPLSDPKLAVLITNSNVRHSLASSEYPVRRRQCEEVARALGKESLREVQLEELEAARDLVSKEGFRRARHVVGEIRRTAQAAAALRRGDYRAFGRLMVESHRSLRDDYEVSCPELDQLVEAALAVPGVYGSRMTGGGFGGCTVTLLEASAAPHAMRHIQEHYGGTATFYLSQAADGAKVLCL
# Experiment: qHTS for Inhibitors of Human Galactokinase (GALK): Confirmation Assay for SAR round 4
# Details: recombinant GALK, ADP-Glo luminescence, 1 h; series mostly up to 57.5 µM
# Text: Inherited deficiency of galactose-1-phosphate uridyltransferase (GALT) can result in a potentially lethal disorder called Classic Galactosemia (OMIM 230400). Several lines of evidence indicate that an elevated level of galactose-1-phosphate (gal-1-p), the product of galactokinase (GALK), is a major, if not sole, pathogenic mechanism in patients with classic galactosemia. Therefore, finding inhibitors of GALK is a potential novel therapy for this inherent metabolic disease and is the long term goal of this project. Active compounds observed in the qHTS GALK assay (AID: 1868) were cherry picked and re-screened for validation. GALK (provided by Kent Lai) was assayed using ATP and D-(+)-Galactose (Sigma-Aldrich cat# G0750) as substrates. Promega ADP-Glo technology was used to detect the ADP product formed after the kinase reaction. Kinase reactions with and without GALK were used as negative and positive controls together with Protein Tyrosine Phosphatase CD45 inhibitor (EMD Bioscience cat# 540215) which is shown to inhibit GALK activity. Decrease in activity corresponds to inhibition of the enzyme, the desired outcome for this assay. NIH Molecular Libraries Probe Production Network [MLPCN] NIH Chemical Genomics Center [NCGC] Grant: R03 MH085689-01 PI Name: Kent Lai, University of Utah
# Two uL/well of ATP-buffer solution (35 uM ATP, 20mM HEPES pH8.0, 5 mM MgCl2, 60 mM NaCl, 1 mM DTT, 0.01% BSA final concentration) was dispensed into 1536-well, assay plates (Greiner, solid white medium-binding plates) with Aurora Discovery BioRAPTR Flying Reagent Dispenser (FRD; Beckton-Dickenson). Compound and control solution (23 nL) was transferred to the assay plate using the Kalypsys 1536-pin tool apparatus. Half uL/well GALK-galactose solution (5 nM GALK, 100 uM galactose, 20 mM HEPES pH8.0, 5 mM MgCl2, 60 mM NaCl, 1 mM DTT, 0.01% BSA final concentration) was then added using the FRD yielding a total kinase reaction volume of 2.5 uL/ well. After 1 hour of room temperature incubation, 2.5 uL ADP-Glo reagent A was added and incubated for 15 min. Five micorliter of ADP-Glo reagent B was then added per well and incubated for additional 15 min at room temperature. Luminescence was detected with the ViewLux plate reader (Perkin Elmer, Waltham, MA) using a 1 sec exposure time and 2x binning.
row,Compound,Potency
1,CC1=C(C(=O)Nc2nc3ccccc3s2)C(c2[nH]ncc2Cl)N=C(Nc2nc3ccccc3o2)N1 (stereo not given),inactive
2,CC1=C(C(=O)Nc2noc3ccccc23)C(c2nn(C)cc2Cl)N=C(Nc2nc3ccccc3o2)N1 (stereo not given),inactive
3,CC1=C(C(=O)Nc2nc3ccccc3s2)C(c2nn(C)cc2Cl)N=C(Nc2nc3ccccc3o2)N1 (stereo not given),inactive
4,CNC(=O)C1=C(C)NC(Nc2nc3ccccc3o2)=NC12CCCC2,inactive
5,CC1=C(C(=O)Nc2ccon2)C2(CCCC2)N=C(Nc2nc3ccccc3o2)N1,7.69 µM (active)
6,O=C1CCCC2=C1C(c1ccncc1Cl)N=C(Nc1nc3ccccc3o1)N2 (stereo not given),10.9 µM (active)
7,O=C1C2=C(CN1c1ccccc1)NC(Nc1nc3ccccc3o1)=NC2c1ccccc1Cl (stereo not given),inactive
8,O=C1CCCC2=C1C(c1[nH]ncc1Br)N=C(Nc1nc3ccccc3o1)N2 (stereo not given),15.3 µM (active)
9,CC1=C(C(=O)Nc2nncs2)C(c2[nH]ncc2Cl)N=C(Nc2nc3ccccc3o2)N1 (stereo not given),7.69 µM (active)
10,CC1=C(C(=O)NC2CCCC2)C(c2[nH]ncc2Cl)N=C(Nc2nc3ccccc3o2)N1 (stereo not given),inactive
11,CC1=C(C(=O)Nc2ccc(Cl)cc2)C(c2ccccc2Br)N=C(Nc2nc3ccccc3o2)N1 (stereo not given),inactive
12,O=C1CCCC2=C1C(c1[nH]ncc1Cl)N=C(Nc1nc3ccccc3o1)N2 (stereo not given),5.44 µM (active) and 6.85 µM (active)
13,CC1=C(C(=O)Nc2nc3ccccc3s2)C2(CCCC2)N=C(Nc2nc3ccccc3o2)N1,inactive
14,CC1=C(C(=O)Nc2noc3ccccc23)C2(CCCC2)N=C(Nc2nc3ccccc3o2)N1,inactive
15,O=C1CCCC2=C1C(c1ccccc1Cl)N=C(Nc1nc3ccccc3o1)N2 (stereo not given),13.7 µM (active)
16,O=C1C2=C(CN1Cc1ccccc1)NC(Nc1nc3ccccc3o1)=NC2c1ccccc1Cl (stereo not given),inactive
17,CC(C)CN1CC2=C(C1=O)C(c1ccccc1Cl)N=C(Nc1nc3ccccc3o1)N2 (stereo not given),inactive
18,O=C1CCCC2=C1C(c1ccccc1Br)N=C(Nc1nc3ccccc3o1)N2 (stereo not given),4.32 µM (active)
19,O=C1CCCC2=C1C(c1ccccc1I)N=C(Nc1nc3ccccc3o1)N2 (stereo not given),3.06 µM (active)
20,CC1=C(C(=O)Nc2ccon2)C(c2ccccc2Br)N=C(Nc2nc3ccccc3o2)N1 (stereo not given),7.69 µM (active)
